Records with an inconclusive call do not appear. Where a call stands in place of a potency, no number is given. Unmarked numbers belong to inactive results. The source made the active and inactive calls. Calls follow the shape of the dose curve; as a rule, active = well fitted cell-killing curve with a large enough effect; inconclusive = small, poorly fitted or top-dose-only effect; inactive = flat fitted curve, though single readings scatter.
Experiment: COV-362 Cancer Cell Toxicity qHTS against the NCATS CANVASS Library (AID 1347352)
Settings: COV-362 viability, CellTiter-Glo luminescence, 72 h; series mostly up to 38.3 µM
From the text: Natural products and their derivatives continue to be wellsprings of nascent therapeutic potential. However, many laboratories have limited resources for biological evaluation, leaving their previously isolated or synthesized compounds largely or completely untested. To address this issue, the Canvass library of natural products was assembled (https://tripod.nih.gov/canvass), in collaboration with academic and industry researchers, for quantitative high-throughput screening (qHTS) across a diverse set of cell-based and biochemical assays. The pure (>85% purity by liquid chromatography/mass spectrometry [LC/MS]) Canvass library of 346 natural products were submitted by 45 academic laboratories and companies around the world. We collected pure natural products to circumvent deconvolution and structure elucidation due to time and resource limitations. The library was formatted into 1536-well plates and evaluated in 50 qHTS (in an 11-pnt concentration series) bioassays with broad scope of disease-relevant mechanisms. The resulting data set from 50 different assays was then systematically analyzed to identify overall trends and specific natural products with interesting biological activities. Reported herein are the results of each individual qHTS and their corresponding assay protocol. National Center for Advancing Translational Sciences (NCATS), Rockville, MD National Institute of Health (NIH), Bethesda, Maryland
Cancer Cell Toxicity COV-362, OV-KATE, OV-SAHO, UWB1.289, UWB1.289-WTBRCA1, HEK-293, HPAF-II, Panc-1005, SW1088, and U-118MG-screen protocol. 1. In a 1536 well, white solid bottom tissue culture plates (Corning 7494), corresponding cells (COV-362, OV-KATE, OV-SAHO, UWB1.289, UWB1.289-WTBRCA1, HEK-293, HPAF-II, Panc-1005, SW1088, or U-118MG) were dispensed in each well at a final concentration of 1000 cells / well (6uL volume) using the Multidrop Combi (Thermo Fisher Scientific) dispenser. 2. The plates were incubated for 4 hours at 37 degrees C/5% CO2/95% Rh. 3. Compounds were pin transferred (~23nL volume) via Wako Pin-tool (Wako Automation, Richmond VA) equipped with a 1536 pin head. The assay plates were treated with compounds in an 11-pnt concentration series with a final concentration range of […] to 85uM. 4. Bortezomib was used as a single dose control (0.5mM column 4, rows 1 - 32) at a final concentration of 1.9uM and as a 16pnt titration (1mM; 1:2 dilution; 16-points; n = 2; column 3, rows 1 - 32) with final concentration range of 0.1nM - 3.8uM. 5. The assay plates were incubated for 72 hours at 37 degrees C/5% CO2/95% Rh. 6. 3uL CellTiter-Glo detection reagent was then added to the plates (columns 2 - 48, rows 1 - 32) and incubated at room temperature for additional 15min. 7. Luminescence signal was acquired via the ViewLux plate reader (PerkinElmer) using a clear filter, 2 second exposure and 2x binning settings.
Potency is read from the fitted curve at half-maximal effect.

Compound	Potency	activity change, negative = cytotoxicity
C[C@@]12C[C@@H](C[C@@H]3C(=O)O[C@@H](c4ccoc4)[C@H](OC(=O)c4ccccc4)[C@@H]31)OC2=O	inactive	
CCCc1c2c([nH]c(=O)c1C)C(=O)c1[nH]c(=O)c(C)c(CCC)c1C2=O	7.47 µM (active)	
COc1ccc([C@@H]2c3cc4c(cc3C(=O)C(C)C2C)OCO4)cc1OC (stereo not given in full)	inactive	
COc1cc2ccc(=O)oc2c(O)c1O[C@@H]1O[C@H](CO)[C@@H](O)[C@H](O)[C@H]1O	inactive	
COc1ccc(-c2oc3cc(OC)cc(OC)c3c(=O)c2O)cc1	inactive	
CN1C(=O)C(=O)N2C(=C[C@]3(c4c[nH]c5ccccc45)c4ccccc4N[C@H]23)C1=O	inactive	
CCC(=O)N[C@@H](C[C@H](C)C(Cl)(Cl)Cl)C(=O)N1C(=O)C=C(OC)[C@@H]1CC(C)C	inactive	
C[C@@]12CCC[C@@](C)(C(=O)O)[C@H]1CC[C@@]13C[C@@H](CC[C@H]12)[C@](C)(O)C3	inactive	
C=C1CC[C@@H](O[C@H]2C[C@@](O)([C@H](C)NC(=O)c3[nH]c(C)c(Cl)c3Cl)[C@H](O)[C@@H](C)O2)[C@@H]2C=C[C@H](C)C(/C(O)=C3/C(=O)[C@H](C(C)C)N([C@@H]4O[C@H](C)[C@H](OC(N)=O)[C@H](OC(C)=O)[C@@H]4OC)C3=O)[C@@H]12 (stereo not given in full)	inactive	
COc1c(O)cc2c(c1O)C(=O)c1c(coc1C)C2=O	inactive	
C=C1C[C@]23C=CC(=O)[C@@](C)(CCCC(C)C(=O)N[C@@H](CO)C(=O)O)[C@@H]2C[C@@H]1CC3 (stereo not given in full)	inactive	
C/C=C(/C)c1cc(O)c(C)c2c1Oc1cc(O)cc(C)c1C(=O)O2	inactive	
COc1cc(/C=C/C(=O)OC[C@@H](Cc2ccc(O)c(OC)c2)[C@@H](COC(=O)/C=C/c2ccc(O)c(OC)c2)Cc2ccc(O)c(OC)c2)ccc1O	18.8 µM (active)	
C=C1C(=O)O[C@H]2[C@H]1CCC(C)=C1CC[C@@](C)(O)[C@@H]12	16.7 µM (active)	
COc1cc2c(c(O)c1O)C(=O)c1c(coc1C)C2=O	13.3 µM (active)	
O=C1CC(c2ccc(O)cc2)Oc2cc(O)ccc21 (stereo not given)	inactive	
C=C1CC[C@@H](Br)C(C)(C)[C@]12CC=C(C)C(=O)C2	inactive	
[C-]#[N+][C@@]12C(=O)[C@@H]3[C@@H](O[C@@]4(C(=O)N(C)c5cccc1c54)C3(C)C)C(=O)[C@@]2(C)C=C	inactive	
CC(=O)Oc1cc2c(c(OC(C)=O)c1C1CCc3cc(Cl)c(Cl)n31)C(=O)n1c-2cc(Cl)c1Cl (stereo not given)	9.41 µM (active)	
COc1ccc([C@@H]2c3cc4c(cc3C(=O)[C@H](C)C2C)OCO4)cc1OC (stereo not given in full)	inactive	

Compound	Potency	activity change, negative = cytotoxicity
C=CC(CCCCC)C1C(=O)NC(=O)C1C(=O)C1C(/C=C/C)C=CC2CC(C(=O)O)CC(C)C21 (stereo not given)	inactive	
C/C(=C\[C@@H](C)CC/C=C/CC/C=C/C(=O)O)[C@@H](O)[C@H](C)C(=O)CCCC1CC(=O)NC(=O)C1	inactive	
CC(C)C[C@@H]1c2c(O)c(C=O)c(O)c(C=O)c2O[C@]2(C)C=C[C@@H](C(C)C)C[C@H]12	inactive	
O=c1cc(-c2ccc(O)c(O)c2)oc2cc(O[C@@H]3O[C@H](CO)[C@@H](O)[C@H](O)[C@H]3O)cc(O)c12	inactive	
O=Cc1ccc2n1C[C@]1(OC2)O[C@H](CO)[C@@H](O)[C@@H]1O	inactive	
C[C@]12CC[C@]3(C1)[C@H](CC2=O)C[C@@H](OC(=O)c1ccccc1)[C@H]1[C@](C)(C(=O)O)CCC[C@@]13C	inactive	
COC1C(C)OC(OCC23C[C@@H]4[C@H](C)CC[C@H]4C4(C=O)CC2C=C(C(C)C)C34C(=O)O)[C@@H](O)[C@H]1O (stereo not given in full)	inactive	
COC(=O)[C@@]1(C)CCC[C@]2(C)c3cc(OC)ccc3CC[C@@H]12	inactive	
CC1(C)CC[C@]2(CO)CC[C@]3(C)C(=CCC4[C@@]5(C)CC[C@H](O)C(C)(C)C5CC[C@]43C)C2C1 (stereo not given in full)	inactive	
C[n+]1cc2cc(C(N)=O)[nH]c3c(=N)c(Cl)c(N)c1c23	inactive	
C=C[C@@]1(C)CC[C@@H]([C@H](C)C(C)=O)O1	inactive	
C/C=C(/C)c1c(Cl)c(O)c(C)c2c1Oc1c(Cl)c(O)c(Cl)c(C)c1C(=O)O2	inactive	
C[C@H](c1cnc(N)[nH]1)c1ccc(O)c2[nH]cc(-c3cnc(-c4c[nH]c5ccccc45)c(=O)[nH]3)c12	inactive	
COc1ccc([C@@H]2CC(=O)c3c(cc(O)c(C/C=C(\C)CCC=C(C)C)c3O)O2)cc1		1.08% [at 7.64 µM]
COC12OC1(C13OC1(OC)C(=O)c1cc4cc(C)oc(=O)c4c(O)c1C3O)C(O)c1c(cc3cc(C)oc(=O)c3c1O)C2=O (stereo not given)	inactive	
CN1CC[C@@]2([C@@]34CCN(C)[C@@H]3Nc3ccccc34)c3ccccc3N[C@@H]12	inactive	
CCC(=O)CCCCC[C@@H]1NC(=O)[C@H]2CCCCN2C(=O)[C@H](C(C)C)NC(=O)[C@H](Cc2cn(OC)c3ccccc23)NC1=O	18.8 µM (active)	
C[C@H](CCC(O)C(C)(O)CO)[C@@]1(O)CC[C@@]2(C)C3=C(CC[C@@]21C)[C@@]1(C)CCC(OC(=O)CCC(=O)O)C(C)(C)[C@@H]1CC3 (stereo not given in full)	inactive	
C=C[C@]1(C)CC[C@@H]([C@H](C)C(=O)CC=C(C)C)O1	inactive	
C=CC(CCCCC)C1C(=O)NC(=O)C1C(=O)C1C2C(C)CC(C(=O)O)CC2CC1(O)C(=O)/C=C/C (stereo not given)	inactive	

From PubChem BioAssay (NCATS)
